# In PubChem BioAssay (NCI):
# “And” between values parts separate entries of the source, which are not always exact repeats. Equal values may be shown once. About 83,000 compounds went through this panel and 20% of them were active in at least one assay; those are over-represented in the sample as a whole.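 Cells were grown in 96-well plates and exposed to the test compound at a single concentration for 48 hours; results are reported as percent growth, with values below 10 considered active.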 The source made the active and inactive calls.
# Tested on: MDA-MB-468 breast
# Assay: NCI-60 one-dose screen, 48 h (100 = growth as untreated, 0 = no growth, -100 = all killed)
# Conditions: 10 µM unless noted
row,SMILES,growth
1,c1ccc(-c2nc(N3CCOCC3)c3c4c(sc3n2)CCCCC4)nc1,65.7% (inactive)
2,N#CSCC1CC(O)(c2ccccc2)C(c2ccccc2)C(c2ccc(F)cc2)O1 (stereo not given),-13.4% (active)
3,COc1cc(-c2nccc3[nH]c(-c4cccc5[nH]ccc45)nc23)cc(OC)c1OC,-26.1% (active)
4,CC(=O)c1cc2c(N)c(C(=O)Nc3cccc4ccccc34)sc2nc1C,4% (active)
5,c1ccc2c(CC3=NCCN3)cccc2c1,92.3% (inactive) and 101% (inactive)
6,COc1ccc(C(O)c2cc3c(N)c(C(=O)Nc4cccc(Cl)c4)sc3nc2C)cc1 (stereo not given),22.4% (inactive)
7,O=S(=O)(NCCCNc1nccc(-c2[nH]c(-c3ccccc3)nc2-c2ccc(F)c(O)c2)n1)c1ccc(C(F)(F)F)cc1,-8.61% (active)
8,NNc1ccc2ccccc2c1,83.7% (inactive) and 88.7% (inactive)
9,COc1ccc(-c2nc(C(Cl)Cl)nc3cc(-c4ccccc4)nn23)cc1,-55.8% (active)
10,CNC(=O)c1ccccc1Oc1nc(Nc2cc(OC)c(OC)c(OC)c2)ncc1Br,49.6% (inactive)
11,COc1cc(OC)c2c(=O)c(O)c(-c3ccccc3)oc2c1,75.5% (inactive)
12,COc1ccc(C2CC(c3ccc(OC)c(OC)c3)=NN2C(=O)c2cc(OC)c(OC)c(OC)c2)cc1 (stereo not given),-32.5% (active)
13,CNC1=CC(=O)c2c(C(=O)OC)c(C)[n+]([O-])c(C)c2C1=O,34.7% (inactive)
14,CCCOCc1cn[nH]n1,105% (inactive)
15,NC(=S)n1c(=O)n(-c2cccc(C(F)(F)F)c2)c(=O)c2cc(-c3ccc(F)cc3F)ccc21,1.23% (active)
